Only some compounds are listed: those with a hit (about 2.8% of all), similar ones and a draw of the others.
KDM5B inh – blocks human KDM5B histone demethylase activity | 220,000 tested, 2.6% active | Potency, µM (titrated, usually from 57.7 µM), most hits filed as inhibitors | KDM5B demethylase, FDH-coupled NADH fluorescence (FDH is formaldehyde dehydrogenase) | AID 1347165 | Q9UGL1; further: potency means the concentration at half of the fitted maximal effect; 0% is about no effect; nearly all actives have a fitted effect of over 70% in size
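Inhibition is measured as reduced NADH fluorescence generation from FDH coupling to formaldehyde release. Truncated KDM5BΔAP at 200 nM final acts on H3K4me3 peptide (12.5 µM in substrate mix) in pH 7.5 HEPES buffer with Tween-20, 30 min, room temperature.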
IP6K1 inh – IP6K1 kinase inhibition | Q92551 | 140,000 tested, 0.81% active | AID 1645851 | activity change, % (series mostly up to about 58 µM) | IP6K1 kinase, ADP-Glo luminescence, 2 h; hits give low values; in the data active means activity change below about -25%; further: on the % scale 0 is the no-effect control and ±100 the full control effect
Target sequence (Q92551 whole entry, looked up): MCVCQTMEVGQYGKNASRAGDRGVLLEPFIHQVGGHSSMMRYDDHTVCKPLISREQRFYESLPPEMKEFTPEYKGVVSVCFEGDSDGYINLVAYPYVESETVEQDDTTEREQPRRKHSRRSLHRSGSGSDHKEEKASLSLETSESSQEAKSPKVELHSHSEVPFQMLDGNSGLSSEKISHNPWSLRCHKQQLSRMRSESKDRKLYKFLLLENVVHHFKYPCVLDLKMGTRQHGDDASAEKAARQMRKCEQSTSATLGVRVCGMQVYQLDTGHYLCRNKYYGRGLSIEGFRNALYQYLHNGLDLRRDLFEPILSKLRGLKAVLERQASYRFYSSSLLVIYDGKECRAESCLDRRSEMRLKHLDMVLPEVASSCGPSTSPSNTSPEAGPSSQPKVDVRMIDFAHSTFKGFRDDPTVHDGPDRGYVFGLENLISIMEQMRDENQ
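ADP-Glo luminescence measures ADP made by human IP6K1 during a 2 h RT reaction with ATP/IP6 (mix at 1.3 mM/130 uM); top library doses 57.5 and 19.1 uM final.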
HEK293 viab – reduces viability of HEK-293 SNCA reporter cells. HEK-293-SNCA-luc viability, GF-AFC fluorescence, 24 h. Potency, µM (titrated, usually from 57.1 µM), without a hit: at the top dose activity change, negative = cytotoxicity, most hits filed as cytotoxic. 150,000 tested, 0.12% active;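 further: potency means the concentration at half of the fitted maximal effect; 0% = DMSO-treated cells and -100% = medium-only wells without cells; nearly all actives have a fitted effect of over 30% in size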
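HEK-293-SNCA-luc cells (1500/well) plated 24 h, then exposed 24 h to a dilution series; GF-AFC added 30 min at 37C, fluorescence 405/540 nm; normalised to medium-only and DMSO wells, Hill fit.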
SNCA expr inhib – reduces expression of the alpha-synuclein gene | Potency, µM (highest dose often 57.2 µM), without a hit: at the top dose activity change, negative = inhibition, most hits filed as inhibitors | AID 1671194 | 140,000 tested, 0.17% active | HEK-293 SNCA-luciferase knock-in, luminescence, 24 h;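 further: potency means the concentration at half of the fitted maximal effect; plate controls were DMSO cells for no effect and cell-free wells for full effect; nearly all actives have a fitted effect of over 45% in size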
* hit, by the source's call; i = inactive; ? = inconclusive; nt = no result given; [ ] = dose if it differs, or a comment. Unless noted, the call rests on the fitted dose curve; in most records, active means well fitted curve in the direction sought with a large enough effect; inconclusive means small, poorly fitted or top-dose-only effect, or another doubt; inactive means no such curve, though single readings can be large; an effect the other way counts as inactive or inconclusive.

SMILES	KDM5B inh	IP6K1 inh	HEK293 viab	SNCA expr inhib
O=C(Cc1ccccc1F)N1CCN(c2nnc3ccc(Cl)cn23)CC1	?	40.3	-7.1%	-0.7%
COc1ccccc1OC(C)C(=O)N1CCN(CCc2ccccn2)CC1 (stereo unspecified)	i	-11.0	-3.2%	20µM*
Cc1cn2nc(C(=O)Nc3ccc4c(c3)OCCO4)cc2c(N2CCCC2)n1	25.1µM*	7.8	-12.8%	1.5%
COc1ccccc1-c1nnc([C@H]2CCN(CC3CCCCC3)C2)o1	35.5µM*	8.0	-14.1%[87.6 µM]	0.1%[87.6 µM]
Cc1nn(-c2ccccc2)c(C)c1CN1CCC2(CC1)Cc1ccccc1CNC2=O	i	9.3	-0.2%	-13.4%
CN1C(=O)[C@@H]2C[C@@H](CN2Cc2ccc(OC(F)(F)F)cc2)Oc2ccccc21	i	13.5	7.2%[87.6 µM]	-10.2%[87.6 µM]
CO[C@@H]1COCC[C@H]1NC(=O)CCc1ccc(-c2ccc(Cl)cc2)[nH]1	28.2µM*	-7.9	-1.1%	-0.7%
Cc1ccc2c(c1)nc1n2[C@@H](CNCc2cnn(C)c2)COC1	i	-8.5	3.4%[87.6 µM]	3.4%[87.6 µM]
COc1ccc(-c2nc(-c3c(C)noc3C)cc3c2cc(C)n3CCN(C)C)cc1OC	i	-6.9	-21.1%[87.6 µM]	-18.3%[87.6 µM]
COc1ncccc1-c1cc(C(=O)NCc2c(C)cc(C)[nH]c2=O)c2c(c1)N(C(C)C)CCO2	28.2µM*	-6.9	-4.7%	26.0%
O=C(Cc1ccc(Cl)cc1)N1CCN(c2ccccc2O)CC1	i	nt	nt	nt
O=C(NCc1nnc2c(-c3nc(C4CC4)no3)cccn12)c1ccc(F)cc1	22.4µM*	2.7	-6.9%	-10.9%
COc1ccc(CNc2ncnc3c2CN(C2CCNCC2)C(=O)CN3C)cc1	?	-0.7	3.5%	-1.7%
O=C(NCc1ccc(F)cc1)c1ccc2nnc(-c3ccoc3)n2c1	nt	1.3	9.8%[87.6 µM]	-1.2%[87.6 µM]
c1cncc(-c2ccnc(NCC(c3cccnc3)N3CCCCC3)n2)c1 (stereo unspecified)	31.6µM*	52.4	-4.9%	1.2%
Cc1ccc(-c2nnc([C@H]3CCN(c4ncccn4)C3)o2)cc1	39.8µM*	23.0	-3.3%[87.6 µM]	18.6%[87.6 µM]
C=CCNC(=O)c1cnn2cc(C)ccc12	39.8µM*	6.0	3.6%[87.6 µM]	-6.6%[87.6 µM]
COc1ccc(C(=O)N2CC(Oc3ccccc3-c3nc(-c4ccccc4)no3)C2)cc1	25.1µM*	17.0	?	-31.0%
O=C(NCc1nnc2c(-c3nc(C4CC4)no3)cccn12)C1CC1	22.4µM*	3.4	2.4%	0.4%
CCN(CC)CCn1c(C)c(C)c2c1ncn1nc(CSc3nc4ccccc4o3)nc21	i	nt	nt	nt
Cc1cn2nc(C(=O)N3CCOCC3)cc2c(N(C)Cc2ccccc2)n1	?	-0.4	-1.7%	-18.0%
COCCNc1ncccc1-c1noc([C@@H]2CCCN2CC(C)(C)C)n1	35.5µM*	22.9	-10.5%[87.6 µM]	-12.9%[87.6 µM]
CCOc1ccccc1C(=O)NCc1nnc2cc(-c3nc(CC)no3)ccn12	28.2µM*	28.0	-6.8%	-25.9%
COCCNC(=O)c1ccc2c(c1)N(C)C(CC(=O)N1CCC(N)CC1)CO2 (stereo unspecified)	28.2µM*	13.0	7.1%	-14.8%
CCOC(=O)C1(C)C=C(Nc2cccc(Br)c2)C(=O)N1c1cccc(Br)c1 (stereo unspecified)	i	nt	nt	nt
SMILES	KDM5B inh	IP6K1 inh	HEK293 viab	SNCA expr inhib
C[C@H]1[C@@H]2[C@@H](O)[C@H]([C@H](C)C(=O)N3CCCC3)CC[C@@]2(C)CC[C@@H]1NC(=O)CC(C)(C)C	i	-2.7	-6.4%[87.6 µM]	-9.5%[87.6 µM]
CCN(CCOc1ccc(F)cc1)C(=O)c1cnc(NC(C)C)nc1	28.2µM*	-2.7	1.8%	1.4%
COc1ccccc1-c1cccc(CN2CCCC(C(=O)NCC(F)F)C2)c1 (stereo unspecified)	nt	-13.0	?	-12.2%
COCc1nc(C2CCN(S(=O)(=O)c3ccc4c(c3)OCCO4)C2)no1 (stereo unspecified)	nt	-15.6	-0.2%	6.1%
O=C(O)Cn1ccc2cc(OCC3CCN(C(=O)COc4ccccc4)CC3)cnc21	35.5µM*	-7.8	2.1%[87.6 µM]	-13.9%[87.6 µM]
Cc1noc2c(-c3cccnc3N3CCOCC3)cc(-c3ccccc3)nc12	35.5µM*	4.9	3.9%[87.6 µM]	5.5%[87.6 µM]
CSCCNC(=O)c1cc(Br)cn2ccnc12	35.5µM*	-3.8	1.4%[87.6 µM]	76.1%[87.6 µM]
COc1ccc(-c2cc3c(=O)n(CCNC(=O)c4sccc4C)ccn3n2)cc1	25.1µM*	-2.7	-14.3%	25.2%
COc1ccc(C(=O)N2C[C@@H]3C[C@H](C2)c2ccc(NS(=O)(=O)c4cccc(C(F)(F)F)c4)c(=O)n2C3)cc1	i	2.7	-15.4%	-0.8%
COc1ccc(C)cc1NC(=O)c1nc2ccccc2nc1N1CCCC1	i	nt	nt	nt
O=C(C1CC(=O)N(c2n[nH]c3cccc(F)c23)C1)N1CCN(c2ccc(Cl)cc2)CC1 (stereo unspecified)	22.4µM*	-8.2	-10.2%	-23.6%
COc1ncccc1-c1cnc2[nH]cc(CC(=O)Nc3cccc(Cl)c3)c2c1	31.6µM*	27.5	?	13.1%[87.6 µM]
CC(C)c1ccc(S(=O)(=O)NCCc2cccc3cccnc23)cc1	i	nt	nt	nt
CCc1noc(-c2cccn3c(CNC(=O)c4ccco4)nnc23)n1	28.2µM*	18.6	-4.9%	-9.3%
C=CCNC(=O)c1cnn2c1CN(C(=O)c1cccnc1)CC2	i	4.1	2.0%	4.8%
O=S(=O)(c1cccc(F)c1)N1CCCC(Cn2c(C3CC3)nc3cccnc32)C1 (stereo unspecified)	i	2.7	4.1%	-10.1%
O=C(c1cc(Br)cn2ccnc12)N1CCN(c2ncccn2)CC1	?	-6.0	-6.5%	20.4%
COc1ccc(-c2cc(N3CCC(NC(=O)c4ccc(Br)cc4)C3)n[nH]2)cc1 (stereo unspecified)	11.2µM*	7.3	-9.0%	-9.5%
CC1(C(=O)NC2CCOCC2)CCCc2cnc(Nc3ccccc3)nc21 (stereo unspecified)	i	6.4	-26.0%[87.6 µM]	-10.1%[87.6 µM]
CCc1noc(-c2ccn3c(CNC(=O)c4nccc5ccccc45)nnc3c2)n1	?	6.4	-3.8%	-8.3%
Cc1ccc(C2Cn3nnc(-c4noc(-c5cccc(N(C)C)c5)n4)c3CO2)cc1 (stereo unspecified)	22.4µM*	-11.0	-0.9%	6.1%
Cc1nc(N=Nc2ccc(S(=O)(=O)O)cc2S(=O)(=O)O)c(COP(=O)(O)O)c(C=O)c1O	nt	nt	4.0%	14.7%
Cc1ccc(C(=O)Nc2ccc(-c3nnc4n3CCCC4)cc2)s1	i	-1.4	-2.8%	75.3%
COc1ccc(C(=O)N2CCC(C(=O)N(C)Cc3ccccc3C)CC2)c2ccccc12	i	nt	nt	nt
O=C(NCCc1ccc(Cl)cc1)c1nc(-c2ccc(Cl)cc2Cl)c2ccccn12	79.4µM*	-22.1	-0.5%	-13.7%
CC1=C[C@@H](CNC(=O)NCCO)[C@H](C(C)C)C[C@H]1CC(=O)NCc1cccnc1	i	-15.8	-1.6%[87.6 µM]	2.8%[87.6 µM]
Cc1nn2c(NCCN(C)C)cc(C(C)(C)C)nc2c1-c1ccccc1	i	nt	nt	nt
COc1ccc(CC(=O)N2CCCN(c3cc(-c4ccccc4)[nH]n3)CC2)cc1	22.4µM*	7.6	2.3%	-13.2%

Source: PubChem (National Center for Advancing Translational Sciences (NCATS))
